According to PubChem BioAssay (NCI):
Compounds without any hit were thinned out: in the full panel of roughly 79,000, 15% have a hit. A number with no mark means an inactive call. Calls of active or inactive are those of the source. Cut-off read from the data, not from the text of the source: active = growth inhibition above about 70%; inactive = the rest.

assay: NCI Yeast Anticancer Drug Screen. Data for the bub3 strain (AID 167); conditions: S. cerevisiae bub3 mutant strain, at 50.0 µM, active compounds read high
How it was run: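 Screening used yeast with an engineered genetic alteration affecting cell cycle control. Compound-exposed cultures were compared with vehicle cultures, and reduced growth was taken as inhibition.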

| SMILES | growth inhibition |
| --- | --- |
| Clc1ccc(-c2nc3ccc(Cl)cc3[nH]2)cc1 | 88% (active) |
| O=C1c2ccccc2NC(=O)C2C1C(c1ccccc1)CC2(O)c1ccccc1 (stereo not given) | 69.5% |
| COc1ccc(CC2C(=O)NC(C)C(=O)N(C)C3Cc4ccc(cc4)Oc4cc(ccc4O)CC(C(=O)NC(C)C(=O)NC(C)C(=O)N2C)N(C)C3=O)cc1 (stereo not given) | 59.6% |
| O=C1c2cccnc2-c2nccc3c2c1nc1cc(Br)ccc13 | 89.2% (active) |
| CCN(C(=O)O)c1ccc(/C=C/c2ccnc3ccccc23)cc1 | 23% |
| O=C(/C=C/c1cccc(Cl)c1)c1ccccc1 | 95.2% (active) |
| O.O.O=C(O)C(O)C(O)C(OC1OC(CO)C(O)C(O)C1O)C(O)CO.O=C(O)C(O)C(O)C(OC1OC(CO)C(O)C(O)C1O)C(O)CO.[NH-]C1CCCCC1[NH-].[Pt+2] (stereo not given) | 99.4% (active) |
| O=C(N=c1sc2ccccc2s1)N=c1sc2ccccc2s1 | 29.6% |
| Cc1ccsc1/C=N/Nc1ccc2ccccc2n1 | 79% (active) |
| CC(C)(C)C1=NC(=S)SC2=NC(=O)C3(NN21)c1ccccc1-c1ccccc13 | 91% (active) |
| COC(=O)c1ccc(OC)cc1 | 69.1% |
| Cc1ccc(/C=C2\CN(C)CC3=C2NC(=S)NC3c2ccc(C)cc2)cc1 (stereo not given) | 20.1% |
| O=C1NC(=O)/C(=C/C=C/c2ccccc2)S1 | 48.1% |
| Nc1ccc(Cc2ccc(N)cc2[N+](=O)[O-])c([N+](=O)[O-])c1 | 35.4% |
| COc1ccccc1/C=C\C(=O)c1ccccc1 | 98.8% (active) |
| NNC(=S)NN/C=C(\C=Nc1ccccc1)[N+](=O)[O-] | 75.1% (active) |
| CCCCCCCCCCCCCCCCCO | 75.2% (active) |
| COc1cc(C(c2cc3c(cc2O)OCO3)N2CCOCC2)cc(OC)c1OC (stereo not given) | 7.1% |
| O=C1OCc2cccc3cccc1c23 | 27.8% |
| CSC(=S)NNC(C)c1nccc2ccccc12 (stereo not given) | 98.2% (active) |

| SMILES | growth inhibition |
| --- | --- |
| N#Cc1c(Cl)nc2ccccc2c1N=[N+]=[N-] | 14.8% |
| CC(C)(C)CC(C)(C)c1ccc(OCCSC(=N)N)cc1 | 99.4% (active) |
| COC1CCC(O)C(CO)O1 (stereo not given) | 99.5% (active) |
| CC(=O)N(C1=C(Cl)C(=O)c2ccccc2C1=O)c1ccc(Cl)cc1 | 79.8% (active) |
| Cc1nc(N2N=C(c3ccc(Cl)cc3)CCC2=O)sc1[N+](=O)[O-] | 84% (active) |
| Cn1c2c(c3ccccc31)CCN1C[C@@H]3CCCC[C@H]3C[C@@H]21 | 62.5% |
| Cn1cc(NC(=O)Nc2cc(C(=O)Nc3cc(C(=O)Nc4ccc5cc(S(=O)(=O)O)cc(S(=O)(=O)O)c5c4)n(C)c3)n(C)c2)cc1C(=O)Nc1cc(C(=O)Nc2ccc3cc(S(=O)(=O)O)cc(S(=O)(=O)O)c3c2)n(C)c1 | 92.5% (active) |
| CC(=O)Oc1c(Cl)cc(Cl)cc1C(c1cc(Cl)cc(Cl)c1OC(C)=O)C(Cl)(Cl)Cl | 98.3% (active) |
| CCCCCc1ccc2cc(C(=O)O)[nH]c2c1 | 97.2% (active) |
| C/C(=N/O)c1cc([N+](=O)[O-])c(O)cc1O | 86.5% (active) |
| CCOC(=O)CNC(=O)Sc1ccc(C(C)(C)C)cc1C | 69.7% |
| S=C(N/N=C1\C=Cc2ccccc2C1)N/N=C1\C=Cc2ccccc2C1 | 62.4% |
| Cc1cccc(Nc2c3c(nc4ccccc24)CCCCC3)c1 | 27.1% |
| Cc1ccc(NS(=O)(=O)c2ccc(C)cc2)cc1 | 28.6% |
| CCOC(=O)C(=CNC(=S)Nc1c(CC)cccc1C(C)(C)C)C(=O)OCC | 84.2% (active) |
| COC1/C=C/OC2(C)Oc3c(C)c(OC(C)=O)c4c(c3C2=O)C(=O)C=C(NC(=O)/C(C)=C\C=C\C(C)C(O)C(C)C(O)C(C)C(OC(C)=O)C1C)C4=O (stereo not given) | 42.6% |
| O=C(O)c1ccc(/C=C2\COc3ccccc3C2=O)cc1 | 68.2% |
| Cc1c2c(c(C)c3ccncc13)S(=O)(=O)c1ccccc1-2 | 55% |
| Oc1c(Cl)cc(Cl)c2cccnc12 | 98.5% (active) |
| Cc1ccc(S(=O)(=O)Nc2ccc3c(c2)C(=O)c2ccccc2-3)cc1 | 93.7% (active) |
